Gal4-VP16 FLuc: VP16 counterscreen qHTS for inhibitors of ROR gamma transcriptional activity; Drosophila S2 Gal4-VP16 UAS-luciferase, luminescence, 20 h; actives 3.5% (n = 310,000); AID 2546, 2010; Potency, µM (top dose mostly 53.6 µM), inactives show top-dose activity, negative = inhibition, actives largely listed as inhibitors;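 further: Gal4-VP16 expression switched on by copper sulfate through the metallothionein promoter; on the % scale 0 is the no-effect control and ±100 the full control effect; nearly all actives have a fitted effect of over 50% in size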
uPA surface inh: qHTS for Inhibitors of Cell Surface uPA Generation. cell surface uPA generation assay, qHTS. Potency, µM (titrated, usually from 38.3 µM), without a hit: at the top dose activity change, negative = inhibition, actives largely listed as inhibitors. actives 0.31% (n = 330,000). AID 540303, 2011; active means well fitted inhibition curve with a large enough effect; inconclusive means small, poorly fitted or top-dose-only effect; inactive means no such curve, though single readings can be large or run the other way; tested in mouse RAW 264.7 cells; further: on the % scale 0 is the no-effect control and ±100 the full control effect; nearly all actives have a fitted effect of over 55% in size
a7 integrin act: qHTS for Activators of Integrin-Mediated Alleviation for Muscular Dystrophy; AID 624291, 2012; actives 0.064% (n = 350,000); alpha7betagal myoblasts, beta-gal FDG fluorescence, 48 h; Potency, µM (top dose mostly 38.3 µM), for the others: at the top dose activation, usual class: activators;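 further: 100% = response of the positive control SU9516; nearly all actives have a fitted effect of over 60% in size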
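alpha7betagal+/- myoblasts (passage 13, 250/well) treated 48 h at 37C with compounds at 1:260 dilution of DMSO stock. Lysed, then beta-galactosidase activity read as FDG fluorescence (ex 480/em 540) after 30 min, with pre-read for autofluorescence.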
Chronic BCR inh: qHTS Assay to Find Inhibitors of Chronic Active B-Cell Receptor Signaling. ABC-DLBCL IkBa-CBG/CBR reporter, luminescence ratio, 4 h. Potency, µM (doses to about 46.1 µM), for the others: top-dose activity change, negative = inhibition, most hits filed as inhibitors. actives 0.05% (n = 340,000). AID 493014, 2011; active means well fitted inhibition curve with a large enough effect in the signal ratio, with a control signal flat, not every such curve was filed as active; inconclusive means small, poorly fitted or top-dose-only effect, or effect the other way, or a change in a side signal; the % refers to the signal ratio;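 further: plate controls were basal doxycycline-induced cells for no effect and cells given 10 µM MG132 for full effect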
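Concentration-response series (up to 46 uM) were applied to TMD8 dual-reporter cells for 4 h at 37C with doxycycline. Green/red ratio, after filter-overlap correction, defined %Activity; red signal alone was normalised to basal cells and zero luminescence.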
Mito fusion yeast: qHTS Assay for Small Molecule Inhibitors of Mitochondrial Division or Activators of Mitochondrial Fusion; S. cerevisiae fusion-defective mutant growth rescue, CellTiterGlo 48 h; Potency, µM (doses to about 46.1 µM), for the others: at the top dose growth rescue (activation), actives largely listed as activators; actives 0.23% (n = 320,000); further: % of control where 0% means no effect; nearly all actives have a fitted effect of over 45% in size
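Temperature-sensitive fusion-defective S. cerevisiae (e.g. fzo1-1, mgm1-5) were grown with compound in YPEG medium (3% ethanol, 3% glycerol) for 48 hours at 37C. Growth rescue was measured as viability by CellTiterGlo luminescence after 10 minutes at ambient.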
RORg inh: qHTS for inhibitors of ROR gamma transcriptional activity | Potency, µM (doses to about 53.6 µM), for inactives: at the top dose activity change, negative = inhibition, usual class: inhibitors | Drosophila S2 Gal4-RORgamma UAS-luciferase reporter, 20 h | actives 5.4% (n = 310,000) | Nuclear receptor ROR-gamma (Mus musculus), P51450; further: on the % scale 0 is the no-effect control and ±100 the full control effect; nearly all actives have a fitted effect of over 60% in size
Target sequence (P51450 whole entry, looked up, the tested form may be a part): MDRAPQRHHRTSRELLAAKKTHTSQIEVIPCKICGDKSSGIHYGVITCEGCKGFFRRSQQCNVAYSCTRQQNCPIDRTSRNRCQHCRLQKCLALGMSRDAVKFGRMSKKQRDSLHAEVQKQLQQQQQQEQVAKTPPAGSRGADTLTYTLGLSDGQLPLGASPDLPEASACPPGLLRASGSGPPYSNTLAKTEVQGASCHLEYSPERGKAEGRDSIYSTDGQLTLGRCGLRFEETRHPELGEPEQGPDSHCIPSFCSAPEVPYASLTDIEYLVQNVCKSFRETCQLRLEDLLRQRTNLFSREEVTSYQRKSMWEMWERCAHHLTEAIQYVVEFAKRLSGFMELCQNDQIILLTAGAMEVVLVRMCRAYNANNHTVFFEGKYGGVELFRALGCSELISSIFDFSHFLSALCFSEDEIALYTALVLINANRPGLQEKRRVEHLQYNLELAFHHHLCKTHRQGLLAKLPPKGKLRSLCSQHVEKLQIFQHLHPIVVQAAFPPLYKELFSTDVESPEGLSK
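In this cell-based reporter format, copper sulfate (700 uM final) drives Gal4–ROR gamma fusion expression from a metallothionein promoter in Drosophila Schneider cells; compounds preincubated 1 hr, reporter read after 20 hr at ambient temperature.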
The depositor's hits bear a star; ? = inconclusive; . = not tested or not shown; [ ] = dose if it differs, or a comment. Shown are actives, neighbours in structure and some others; about 5.5% of the full set was active somewhere. Unless noted, the call rests on the fitted dose curve; in most records, active means well fitted curve in the direction sought with a large enough effect; inconclusive means small, poorly fitted or top-dose-only effect, or another doubt; inactive means no such curve, though single readings can be large; an effect the other way counts as inactive or inconclusive. Potency means the concentration at half of the fitted maximal effect.

SMILES | Gal4-VP16 FLuc | uPA surface inh | a7 integrin act | Chronic BCR inh | Mito fusion yeast | RORg inh
CC1SC(c2ccc(F)cc2)N(CCc2ccccc2)C1=O (centres undefined) | 5% | -3% | -2% | 4% | 13% | -2%
Cc1ccc(/C=C/C(=O)NC(=S)Nc2ccc(S(=O)(=O)Nc3cc(C)on3)cc2)cc1 | -9% | -5% | 7% | 6% | 2% | ?
CCN1CCN(c2nnc(-c3ccccc3)c3ccccc23)CC1 | 0% | -2% | 0% | -1% | 1% | -20%
CC(C)(C)c1ccc(S(=O)(=O)NCc2ccccn2)cc1 | ? | 3% | 3% | -2% | 7% | -142%
C=CC[C@@H]1C=C[C@@H](O/N=C(/C)CCC(=O)OC[C@@H]2O[C@H](C#Cc3ccccc3)C=C[C@@H]2Oc2ccc(C)cc2)[C@@H](CO)O1 | -2%[10 µM] | . | . | . | . | 1%[10 µM]
CCOC(=O)N1CCC(n2c(=S)[nH]c3cc(OCC)c(OCC)cc3c2=O)CC1 | -8% | . | -21%[7.66 µM] | 2% | -3% | 5%
COc1ccc(-c2coc3cc(O)ccc3c2=O)c(O)c1O | 2% | . | . | . | . | 5%
COc1ccc(-c2nnc3n2N=C(c2c(OC)cccc2OC)CS3)cc1OC | -13% | . | . | . | . | -36%
NNc1ncnc2sc3c(c12)CCC3 | 4µM* | . | -17% | -3% | 13% | 3.2µM*
CCC(=O)Nc1ccc2oc(-c3cccc(C)c3)nc2c1 | 2.2µM* | -10% | 0% | ? | 9% | 0.79µM*
Cc1ccc(CCNC(=O)c2c[nH]c3ccc(S(=O)(=O)Nc4ccc(C)cc4C)cc3c2=O)cc1 | . | . | . | ? | -6% | .
COc1ccc(C(=O)NC(=S)NNC(=O)Cc2cccs2)cc1 | ? | 2% | -22% | ? | -7% | 6.3µM*
Cc1[nH]nc(-c2ccc(O)c(C)c2O)c1Oc1ccccc1 | ? | 5% | 1% | ? | 7% | ?
Cc1ccc(CN(Cc2ccccc2)C(=S)Nc2ccccc2C)o1 | ? | -7% | -21% | 20% | 10% | 7.1µM*
COc1cccc(N=Nc2ccc(O)c3ncccc23)c1 | -94% | 7% | 0% | ? | 31% | 0.32µM*
COc1cc(OC)nc(NC(=S)NC(=O)c2ccccc2)n1 | ? | 6% | 15% | ? | -1% | 5µM*
CCNC(=S)Nc1cc(OCC)c(NC(=O)c2ccco2)cc1OCC | ? | 4% | 1% | 5% | -4% | 16µM*
CCOC(=O)c1c(NC(=O)/C=C/C(=O)O)sc(C)c1-c1ccc(C(C)(C)C)cc1 | ? | -14% | -20% | ? | 24% | 11µM*
Cn1cccc1/C=N/n1c(-c2ccc(Cl)cc2Cl)n[nH]c1=S | ? | 3% | 12% | 9% | 21% | 2.8µM*
CCCCCCCCCCCCCCCCn1cc[n+](Cc2ccccc2)c1C | 7.1µM* | . | . | . | . | ?
COCCNC(=S)NCc1ccc2[nH]c3c(c2c1)CCCC3 | -74% | 3% | -8% | 1% | -7% | 20µM*
CC(=O)OCC(=O)[C@@]1(O)CCC2C3CC(C)C4=CC(=O)C=CC4(C)C3C(O)CC21C (some centres undefined) | 6% | . | . | . | . | -20%
CC(C)CCn1c(O)c(N=Nc2ccccn2)c2ccccc21 | 11µM* | -1% | -6% | ? | 4% | 14µM*
O=C(/C=C/c1ccc2c(c1)OCO2)c1cccnc1 | -7% | -4% | -13% | 1% | 6% | ?
Cc1cccc(-c2nc(=S)c3c(n2Cc2ccco2)CCCC3)c1 | ? | -8% | -5% | ? | -8% | 11µM*
SMILES | Gal4-VP16 FLuc | uPA surface inh | a7 integrin act | Chronic BCR inh | Mito fusion yeast | RORg inh
O=C(Nc1cccc(S(=O)(=O)Nc2ccccc2Cl)c1)c1ccc(Cl)nc1 | 6.3µM* | -3% | -14% | ? | -4% | ?
Cc1ccc(-c2cc(C(=O)N3CCN(c4ccc(O)cc4)CC3)c3ccccc3n2)cc1 | . | 10µM* | 6% | 9% | . | .
C=CC[C@@H]1/C=C(\C)C[C@H](C)C[C@H](OC)[C@H]2O[C@@](O)(C(=O)C(=O)N3CCCC[C@H]3C(=O)O[C@H](/C(C)=C/[C@@H]3CC[C@@H](O)[C@H](OC)C3)[C@H](C)[C@@H](O)CC1=O)[C@H](C)C[C@@H]2OC | -6% | . | . | . | . | ?
Nc1ccc(C(=O)N/N=C/c2cn(Cc3ccccc3F)c3ccccc23)cc1 | ? | -10% | 0% | ? | -3% | 14µM*
O=C(N/N=C/c1ccc([N+](=O)[O-])o1)c1ccncc1 | ? | -6% | -38% | ? | -9% | ?
Nc1nc2ccccc2n1C(=O)c1ccco1 | ? | -5% | 8% | ? | 5% | 11µM*
Cc1ccc(C(=O)NC(=S)NCC2CCCO2)cc1 (centres undefined) | -21% | -4% | -4% | 0% | -11% | 16µM*
Cc1c(Cl)cccc1NC(=S)N(CCN(C)C)C(C)c1ccccn1 (centres undefined) | ? | 1% | -14% | -2% | 0% | 13µM*
Cc1ccc(NC(=S)NC(=O)C2CC2)cc1Cl | 5µM* | -2% | 3% | ? | -1% | 3.2µM*
Cc1ccc2nc(C)c(C(=O)N/N=C/c3cccs3)n2c1 | -2% | ? | -14% | ? | 3% | 11µM*
O=C(NC(=S)Nc1c(Cl)ccc2nsnc12)c1ccccc1F | -12% | 4% | 13% | 6% | 29% | 1.4µM*
COc1ccc(/C(=N/Nc2ncnc3ccccc23)C(=O)O)cc1 | 0.5µM* | 1% | 5% | -4% | -2% | 0.28µM*
CCN(CC)C(=O)c1sc2c(c1C)c(=O)n(-c1ccc(C)c(C)c1)c(=O)n2CC(=O)Nc1ccc(F)cc1 | . | . | . | -1% | . | .
COC(=O)c1cc(=O)n(-c2ccc(F)cc2)c(=Nc2ccc(F)cc2)s1 | 16µM* | ? | -61% | ? | 9% | ?
Brc1ccc(CSc2nnc(-c3ccccn3)n2Cc2ccco2)cc1 | ? | ? | 4% | ? | ? | ?
COc1ccc(Nc2cc(C)nc3ncnn23)c(OC)c1 | 14% | 1% | 15% | ? | -2% | -45%
Cc1ccc(NC(=S)N2CCN(c3ccccc3F)CC2)c(C)c1 | 7.1µM* | -4% | ? | -8% | -12% | 8.9µM*
Cc1ccc(NC(=O)CSc2nnc(-c3ccco3)o2)c(C)c1 | 5% | 5% | 13% | 5% | 3% | 0%
Cc1ccc(-n2[nH]c3c4c(ccc3c2=O)C(=O)c2ccccc2C4=O)cc1 | 3% | 2% | 29% | -5% | -4% | -5%[10 µM]
Cc1cccc(CNc2nc(-c3cccnc3)nc3ccccc23)c1 | -22% | . | . | . | . | -4%
CC(C)c1ccc(N(C(=O)c2ccc3c(c2)OCO3)C2C=CS(=O)(=O)C2)cc1 (centres undefined) | 2% | -5% | 0% | ? | -1% | 10%

Source: PubChem BioAssay
